The record followed here is PubChem BioAssay AID720518 (National Center for Advancing Translational Sciences (NCATS), 2013).

Molecules are shown by their SMILES. Inconclusive results are not listed. Unmarked numbers belong to inactive results. Calls come from the whole dose curve.

The nature of the experiment: qHTS for Inhibitors of Cell Surface uPA Generation: Wild-type Protective Antigen (WT-PrAg) Counterscreen for Cherry-picked Compounds. Note: 0% is about no effect. The following applies: cells, WT protective antigen toxicity counterscreen; series mostly up to 115 µM; activity (protection): at the top concentration. On the technique in general: In qHTS, concentration-response curves come from the screen itself.
Regarding `O=C(CCN1CCN(c2ccccc2F)CC1)Nc1ccc(F)cc1`, the “activity (protection)” value was -2.31%. In the case of `COc1ccc2c(c1)c1nnc(SCC(=O)Nc3ccccc3F)nc1n2C`, the “activity (protection)” value is -0.789%. For `C#CCN1C=C(C(=O)OCC)C(C)NS1(=O)=O` (stereo not given), the “activity (protection)” value is 1.5%. Turning to `COC(=O)c1ccc(N2CCN(c3ccccc3)CC2)c(NC(=O)C2CC2)c1`, the “activity (protection)” value is -0.466%.

As for `CSc1nc(-c2ccccc2)nc(C(Cl)Cl)n1`, the “activity (protection)” value is -2.51%. The result for `CC1CC(C)(C)Nc2ccc(N=O)cc21` (stereo not given) reads -2.49%; that for `COc1cc(NC(=O)COC(=O)c2cc(S(=O)(=O)N3CCCCC3)ccc2Cl)c(C)cc1[N+](=O)[O-]`, 0.664%; that for `CCOC(=O)C1CCN(CC(=O)Nc2cc(C)nn2-c2nc3ccccc3s2)CC1`, 12.1%. Consider `COC(=O)C1=CN(Cc2ccc(F)cc2)C=C(C(=O)OC)C1c1ccc(O)c(OC)c1`, for which the “activity (protection)” value was -0.103%. The result for `CC(Sc1nnc2ccccn12)C(=O)NCc1ccc2c(c1)OCO2` (stereo not given) reads 0.198%. The result for `CC(C)CN(C(=O)CN1CCC(C)CC1)c1c(N)n(CC(C)C)c(=O)[nH]c1=O` reads 0.779%; that for `CCOc1ccccc1N(CC(=O)Nc1ccc(OC)cc1)S(=O)(=O)c1ccccc1`, 0.0168%.

As for `CC1(C)C([N+](=O)[O-])C(c2ccc(F)cc2)NC(c2ccc(F)cc2)C1[N+](=O)[O-]` (stereo not given), the “activity (protection)” value was 6.17%. For `Cc1noc(C)c1COc1ccc(C(=O)O)cc1`, the “activity (protection)” value was -0.888%. For `COc1ccc(CNC(=O)C2(CC3CC(c4ccccc4)=NO3)CCNCC2)cc1` (stereo not given), the “activity (protection)” value was -2.06%. For the compound `Cc1ccc(CN2CCN(Cc3cc4ccccc4o3)CC2CCO)cc1` (stereo not given), the “activity (protection)” value was -0.17%.

As to `C[C@H]([C@H](O)c1ccccc1)N(C)C(=O)CN`, the “activity (protection)” value is 1.02%. As for `COc1ccc(-n2nc(C(=O)Nc3cc(OC)c(OC)c(OC)c3)c3ccccc3c2=O)c(OC)c1`, the “activity (protection)” value is -1.69%. In the case of `CCOC(=O)C(CC)n1cnc2c(nnn2-c2ccccc2)c1=O` (stereo not given), the “activity (protection)” value was 0.222%.

For `C=CCN1C=C2C(=O)C(C)(OC(=O)c3cnc4ccccc4n3)C(=O)C=C2C=C1/C=C/COC` (stereo not given), the “activity (protection)” value was -0.821%. In the case of `CC(C)N1CCc2c(sc(NC(=O)Cc3ccccc3)c2C(N)=O)C1` it was -0.213%; in that of `CCOC(=O)C1=C(CN2CCN(C(=O)c3ccco3)CC2)NC(=O)NC1c1ccccc1` (stereo not given), -0.235%; in that of `COc1cc2cc(CN(CCN3CCOCC3)C(=O)Nc3ccc(F)cc3)c(=O)[nH]c2cc1OC`, -0.0352%. In the case of `COc1ccc2nc3c(cc2c1)c(NC(=O)C1CCCO1)nn3CC(C)C` (stereo not given), the “activity (protection)” value was 1.84%. Consider `CC(=O)c1ccc(NC(=O)Nc2ccc(Br)cc2C)cc1`, for which the “activity (protection)” value was 1.01%.

As for `CC1=NN(C(N)=S)C(=O)C1N=Nc1ccccc1C(=O)O` (stereo not given), the “activity (protection)” value was -0.58%. Take `O=C(/C=C/c1cccc(Oc2ccccc2)c1)N1CCOCC1`: the “activity (protection)” value was 0.547%. On to `O=C(N/N=C/c1cccs1)c1ccco1`, for which the “activity (protection)” value is -1.72%. In the case of `COc1ccc(NC(=O)Nc2nnc(N3CCCCC3C)s2)cc1OC` (stereo not given) it was -1.51%; in that of `COc1ccc(NC(=O)c2cccnc2N2CCOCC2)cc1`, 0.0263%; in that of `O=C(/C=C/c1ccc(O)c(O)c1)O[C@@H]1C[C@](O)(C(=O)O)C[C@@H](O)[C@H]1O`, -0.319%. With `COC(=O)/C(C#N)=C\c1c(OC)[nH]c2ccccc12`, the “activity (protection)” value is -0.248%. Consider `COCCCN1CC23C=CC(O2)C(C(=O)O)C3C1=O` (stereo not given), for which the “activity (protection)” value was -0.168%. In the case of `NC(=O)CC(NC(=O)Cc1cccc2ccccc12)c1ccc(N2CCN(c3ccc(F)cc3)CC2)c([N+](=O)[O-])c1` (stereo not given) it was -0.604%. The result for `Cc1cc(C)n2nc(CNS(=O)(=O)c3ccc(F)c(C)c3)nc2n1` reads -0.539%; that for `COc1cccc(NC(=O)CN(C)C(=O)c2csc3c2CCCC3)c1`, 3.05%; that for `CN(CCC#N)C(=S)Nc1ccc(Oc2ccccc2)cc1`, -0.411%. In the case of `Cc1ccccc1S(=O)Cc1ccc(C(=O)N2CCN(C(=O)c3ccco3)CC2)o1` (stereo not given) it was -0.657%; in that of `O=C(CSc1ccc(Cl)cc1)Nc1ccc(C2SCCS2)cc1`, 1.42%. In the case of `Cc1cccc(N2CCN(Cc3ccc(Br)o3)CC2)c1C`, the “activity (protection)” value was 2.05%.
